Results taken from PubChem BioAssay (NCATS).
Where “and” joins values, the source holds several entries; their conditions need not be identical. Equal entries are not always repeated. Results filed as inconclusive are left out. Calls of active or inactive are those of the source. Unless noted, calls come from the whole dose curve; as a rule, active = well fitted curve in the direction sought with a large enough effect; inconclusive = small, poorly fitted or top-dose-only effect, or another doubt; inactive = no such curve, though single readings can be large; an effect the other way counts as inactive or inconclusive.

Key:
[1] = Cell Viability - MRC5 (AID 434; calls by dose curve;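 note: potency is the fitted concentration of half-maximal effect; cells exposed to compound for 40 hours at 37 °C; potency reflects cytotoxicity seen as loss of intracellular ATP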); settings: MRC5 lung fibroblast viability, qHTS
Method in brief: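 ATP luminescence read-out (CellTiter-Glo, 20 min RT) after 40 hr, 37 °C compound exposure of 1500 MRC5 cells/well. Data normalized to DMSO (basal) and 100 uM tamoxifen (100% inhibition); AC50 from standard Hill equation.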

[2] = Cell Viability - Mesenchymal (AID 546); settings: mesenchymal cells viability, qHTS; series mostly up to 91.7 µM;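 note: cells exposed to compound for 40 hours before reading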
Method in brief: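 Human renal mesenchymal cells (glomerulus-derived), 1000 cells/well, 5 hr 37 °C pre-incubation; compound 40 hr, 37 °C; CellTiter-Glo, 20 min RT; luminescence; AC50 via Hill equation.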

[3] = Cellular Toxicity (caspase-3) SHSY5Y (AID 657); settings: SH-SY5Y caspase-3 activation, DMSO zero, 10 µM staurosporine = 100%; series mostly up to 91.7 µM
Method in brief: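 SH-SY5Y human neuroblastoma cells (1500/well) were treated with compounds for 16 h at 37 °C, then Caspase-Glo 3/7 luminescence was read after 1 h at room temperature. Data normalized to DMSO and 10 uM staurosporine; AC50 from Hill fits.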

[4] = Cellular Toxicity (caspase-3) MRC-5 (AID 659); settings: MRC-5 cells, luminescence, normalized: DMSO 0%, 10 µM staurosporine 100%; series mostly up to 91.7 µM
Method in brief: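 MRC-5 fibroblasts, 1500/well; 16 h cpd, 37 °C; Caspase-Glo 3/7, 1 h RT; lumi read. Norm: DMSO = 0%, 10 uM staurosporine = 100%. Hill-fit AC50 from qHTS conc-response.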

[5] = Cellular Toxicity (caspase-3) Mesangial (AID 660); settings: mesangial cells, normalized: DMSO 0%, 100 µM tamoxifen 100%; series mostly up to 91.7 µM;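 note: combined caspase 3 and 7 activity read by Caspase-Glo luminescence; cells exposed to compound for 16 h before the caspase read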
Method in brief: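 Caspase 3/7 activation measured by Caspase-Glo 3/7 luminescence (20 min, room temperature) following 16 h exposure of mesangial cells (1000/well); AC50 from Hill-equation fit, normalized to DMSO and 100 uM tamoxifen.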

[6] = Cellular Toxicity (caspase-3) SK-N-SH (AID 661); settings: SK-N-SH caspase-3 activation, qHTS; series mostly up to 91.7 µM
Method in brief: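 Caspase 3/7 activation was read by luminogenic substrate cleavage after 16 hour treatment of SK-N-SH cells. Signal was scaled between DMSO and 10 uM staurosporine, and concentration-response data were fitted with the Hill equation for AC50.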

[7] = Cellular Toxicity (caspase-3) Hek293 (AID 664); settings: HEK293 caspase-3 activation, DMSO = 0%, 100 µM tamoxifen = 100%; at 92.2 µM (top of the series);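 note: cells exposed to compound for 16 h at 37 °C before readout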
Method in brief: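 Concentration-response qHTS: caspase 3/7 activation measured by luminescent aminoluciferin substrate cleavage after 16 h compound exposure of Hek 293 cells. AC50 from Hill equation, with DMSO as basal and 100 uM tamoxifen as 100%.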

[8] = Cellular Toxicity (caspase-3) N2a (AID 665); settings: N2a cells, luminescence, normalized: DMSO 0%, 10 µM staurosporine 100%; series mostly up to 92.2 µM;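 note: compound exposure lasted 16 h at 37 °C before readout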
Method in brief: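 Caspase-3/7 activation measured as luminescence from Caspase-Glo reagent (1 h, room temperature) after 16 h compound exposure of mouse N2a cells. AC50 values from Hill-equation concentration-response, scaled between DMSO and 10 uM staurosporine.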

[9] = Cell Viability - LYMP1-002 - Assay at 16 hr (AID 948); settings: LYMP1-002 lymphoblastoid cell viability; series mostly up to 92.2 µM;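 note: 0% = DMSO alone and full effect = 92 µM tetraoctylammonium bromide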
Method in brief: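 Human lymphoblastoid cells (LYMP1-002), 2500/well, were preincubated 5 hr at 37 C, then exposed to compounds for 16 hr at 37 C in complete medium. Cellular ATP was read by CellTiter-Glo luminescence after 30 min at room temperature; AC50 from Hill fits.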

[10] = MultiTox-Fluor Cytotoxicity Assay - LYMP1-003 - Dead Cells (AID 961); settings: LYMP1-003 lymphoblastoid cells, dead-cell protease fluorescence; series mostly up to 92.2 µM;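 note: 0% = DMSO and 100% = tetraoctylammonium bromide; nearly all actives have a fitted effect of over 70% in size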
Method in brief: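 Human lymphoblastoid LYMP1-003 cells (2500/well) were treated with compounds for 16 hr at 37 C in complete medium. Dead-cell protease release was read by bis-AAF-R110 fluorescence (Ex/Em 485/520). AC50 came from Hill fits, normalized to DMSO and 15 uM tetraoctylammonium bromide.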

[11] = MultiTox-Fluor Cytotoxicity Assay - LYMP1-003 - Live Cells (AID 962); settings: LYMP1-003 lymphoblastoid cells, MultiTox-Fluor live-cell protease fluorescence; series mostly up to 92.2 µM;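 note: 0% = DMSO only and full loss = 92 µM tetraoctylammonium bromide; cytotoxic hits lower the live-cell protease signal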
Method in brief: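 Live-cell protease activity (GF-AFC substrate, 405/510 nm, 60 min at room temperature) after 16 h, 37 C compound exposure of human lymphoblastoid LYMP1-003 cells; concentration-response fitted to the Hill equation for AC50.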

[12] = Cell Viability - LYMP1-003 - Assay at 24 hr (AID 963); settings: LYMP1-003 lymphoblastoid cell viability; series mostly up to 92.2 µM;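 note: plate controls were DMSO only for no effect and tetraoctylammonium bromide positive control for full effect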
Method in brief: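 Concentration-response qHTS: ATP loss measured by CellTiter-Glo luminescence after 24 h compound exposure at 37 C. Cells were LYMP1-003 human lymphoblastoid, 2500 per well. AC50 derived via standard Hill equation modeling.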

[13] = Cell Viability - LYMP2-004 (AID 966); settings: LYMP2-004 lymphoblastoid cell viability, qHTS; series mostly up to 92.2 µM;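 note: plate controls were DMSO only for no effect and tetraoctylammonium bromide control for full effect; nearly all actives have a fitted effect of over 65% in size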
Method in brief: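 AC50 values come from Hill modelling of concentration-dependent loss of intracellular ATP, measured by CellTiter-Glo luminescence. Human LYMP2-004 lymphoblastoid cells (2500/well) were exposed to compound for 24 h at 37 C.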

[14] = Cell Viability - LYMP2-025 (AID 976); settings: LYMP2-025 lymphoblastoid cell viability; series mostly up to 92.2 µM;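 note: plate controls were DMSO only for no effect and tetraoctylammonium bromide control for full effect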
Method in brief: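 Cytotoxicity read as loss of intracellular ATP (luciferase luminescence) after 24 h compound treatment at 37 C. Uses LYMP2-025 lymphoblastoid cells in 1536-well format; Hill-equation modelling gives AC50; tetraoctylammonium bromide as positive control.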

[15] = Cell Viability - LYMP2-007 (AID 979); settings: LYMP2-007 lymphoblastoid cell viability; series mostly up to 92.2 µM;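 note: cells exposed to compound for 24 h before reading; 0% = DMSO only and the negative end = 92 µM tetraoctylammonium bromide; nearly all actives have a fitted effect of over 60% in size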
Method in brief: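 AC50 values come from Hill-equation fits of luminescent intracellular ATP (CellTiter-Glo, 30 min, room temperature) following 24 h compound exposure at 37 C. Cells: LYMP2-007 lymphoblastoid line, 2500 per well, in complete culture medium.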

[16] = Cell Viability - LYMP2-014 (AID 983); settings: LYMP2-014 lymphoblastoid cells, viability qHTS; series mostly up to 92.2 µM;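 note: plate controls were DMSO only for no effect and 92 µM tetraoctylammonium bromide for full effect; nearly all actives have a fitted effect of over 50% in size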
Method in brief: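 Intracellular ATP loss, read by luciferase luminescence, measures acute cytotoxicity after 24 h compound exposure of lymphoblastoid LYMP2-014 cells (2500/well, 37 C). Concentration-response data fitted to the Hill equation for AC50.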

[17] = Cell Viability - LYMP2-024 (AID 988); settings: LYMP2-024 lymphoblastoid cell viability; series mostly up to 92.2 µM;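 note: plate controls were DMSO only for no effect and 92 µM tetraoctylammonium bromide for full effect; nearly all actives have a fitted effect of over 60% in size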
Method in brief: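 Cytotoxicity was taken as a decrease in ATP (CellTiter-Glo luminescence) after 24 hr compound exposure at 37 C of LYMP2-024 lymphoblastoid cells, 2500 cells/well. Concentration-response data were fitted to the Hill equation to give AC50.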

[18] = molecular target: Peroxisome proliferator-activated receptor alpha (Homo sapiens) (UniProt Q07869); experiment: qHTS assay for small molecule agonists of the peroxisome proliferator-activated receptor alpha (PPARalpha) signaling pathway (AID 651778); settings: PathHunter PPARalpha complementation, chemiluminescence, 6 h; stronger effect = higher value; note: % of control where 0% means no effect
Peroxisome proliferator-activated receptor alpha (Homo sapiens), sequence (Q07869 whole entry, looked up, the tested form may be a part): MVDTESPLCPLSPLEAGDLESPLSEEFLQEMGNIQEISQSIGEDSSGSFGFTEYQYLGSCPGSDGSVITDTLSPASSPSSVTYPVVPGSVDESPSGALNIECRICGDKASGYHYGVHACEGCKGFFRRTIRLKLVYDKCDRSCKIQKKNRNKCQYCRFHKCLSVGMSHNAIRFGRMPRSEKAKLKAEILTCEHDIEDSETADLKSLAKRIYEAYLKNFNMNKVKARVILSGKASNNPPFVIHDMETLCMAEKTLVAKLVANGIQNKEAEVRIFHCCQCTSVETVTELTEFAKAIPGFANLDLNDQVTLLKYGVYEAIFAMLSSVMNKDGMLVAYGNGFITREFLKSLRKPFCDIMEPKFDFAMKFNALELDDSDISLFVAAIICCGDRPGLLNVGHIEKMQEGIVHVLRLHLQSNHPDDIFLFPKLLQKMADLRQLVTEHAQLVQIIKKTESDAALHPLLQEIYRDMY
Method in brief: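 Enzyme-fragment complementation assay in which ligand-bound PPARalpha translocates and forms an active enzyme that generates chemiluminescence. Cells were plated overnight, exposed to compound for 6 hr at 37 C, and then given detection reagent for 60 min at room temperature.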

[19] = qHTS assay for small molecule agonists of the antioxidant response element (ARE) signaling pathway measured by Nrf2-dependant transcriptional activity - cell viability counter screen (AID 720653; active = well fitted curve in the direction sought with a large enough effect in the repeat runs; an effect the other way counts as inactive or inconclusive; note: % is set by controls: 0 for no effect and ±100 for the full control effect); settings: ARE-bla HepG2 viability, CellTiter-Glo ATP luminescence, 16 h; stronger effect = lower value
Method in brief: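 ARE-bla HepG2 cells treated with compounds for 16 h at 37C; this counter screen measures viability as intracellular ATP by CellTiter-Glo luminescence after 30 min at room temperature.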

[20] = qHTS assay for cell viability of the p53RE-bla HCT-116 cell line (AID 743292); settings: p53RE-bla HCT-116 viability, ATP luminescence, 16 h; series mostly up to 95 µM; note: % is set by controls: 0 for no effect and ±100 for the full control effect; nearly all actives have a fitted effect of over 55% in size
Method in brief: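 After plating at 4,000 cells per well and a 5 h rest at 37 C, HCT-116 cells carrying p53RE-bla received test chemicals in DMSO. Sixteen hours later at 37 C, CellTiter-Glo was added and luminescence recorded following 30 min at room temperature.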

C=CCBr
inactive: Potency [1] > 92 µM | Potency [2] | outcome [3] | outcome [4] | outcome [5] | Potency [6] | caspase-3 activation [7] 1.99% | outcome [8] | outcome [9] | Potency [10] | outcome [11] | outcome [12] | Potency [13] | Potency [14] | Potency [15] | Potency [16] | Potency [17] | max response [18] -4.55% | max response [19] -1.79% | Potency [20]

CCCCCCCCCCCOC(=O)c1ccccc1C(=O)OCCCCCCCCCCC
inactive: Potency [1] > 92 µM | Potency [2] | outcome [3] | outcome [4] | outcome [5] | Potency [6] | outcome [8] | outcome [9] | Potency [10] | outcome [11] | outcome [12] | Potency [13] | Potency [14] | Potency [15] | Potency [16] | Potency [17] | max response [18] 0.22% | max response [19] 3.11% | Potency [20]

O=C(O)CBr
inactive: Potency [1] > 92 µM | Potency [2] | outcome [3] | outcome [4] | outcome [5] | Potency [6] | caspase-3 activation [7] 2.72% | outcome [8] | outcome [9] | Potency [10] | outcome [11] | outcome [12] | Potency [13] | Potency [14] | Potency [15] | Potency [16] | Potency [17] | max response [18] 2.06% | max response [19] 9.96% | Potency [20]

CC(C)(C)OOC(=O)c1ccccc1
inactive: Potency [1] > 92 µM | Potency [2] | outcome [3] | outcome [4] | outcome [5] | Potency [6] | caspase-3 activation [7] -1.73% | outcome [8] | outcome [9] | Potency [10] | outcome [11] | outcome [12] | Potency [13] | Potency [14] | Potency [15] | Potency [16] | Potency [17] | max response [18] -5.26% and -0.274% | max response [19] 3.96% and -1.99% | Potency [20]

Nc1ncc([N+](=O)[O-])s1
inactive: Potency [1] > 92 µM | Potency [2] | outcome [3] | outcome [4] | outcome [5] | Potency [6] | caspase-3 activation [7] -1.64% | outcome [8] | outcome [9] | Potency [10] | outcome [11] | outcome [12] | Potency [14] | Potency [15] | Potency [16] | Potency [17] | max response [18] 7.02% | max response [19] 0.285% | Potency [20]

Oc1c(Cl)cccc1Cl
inactive: Potency [1] > 92 µM | Potency [2] | outcome [3] | outcome [4] | outcome [5] | Potency [6] | caspase-3 activation [7] 1.84% | outcome [8] | outcome [9] | Potency [10] | outcome [11] | outcome [12] | Potency [13] | Potency [14] | Potency [15] | Potency [16] | Potency [17] | max response [18] -1.21% | max response [19] 9.38% | Potency [20]

N#CCc1ccccc1
inactive: Potency [1] > 92 µM | Potency [2] | outcome [3] | outcome [4] | outcome [5] | Potency [6] | caspase-3 activation [7] -1.14% | outcome [8] | outcome [9] | Potency [10] | outcome [11] | outcome [12] | Potency [13] | Potency [14] | Potency [15] | Potency [16] | Potency [17] | max response [18] 0.0396% | max response [19] -1.59% | Potency [20]
